From PubChem BioAssay AID1159580 (chemical genetic matrix, 2015)
The campaign covered roughly 5,500 compounds. About 2,000 (36%) were called active. Inconclusive results (about 18%) are left out. Cut-off read from the data, not from the text of the source: active = normalized growth mostly below about 0.91 (no sharp cut-off); inconclusive = no clear call, values can overlap the other calls; inactive = mostly above about 0.92. Some of the results follow.

Experiment: chemical genetic growth profiling, strain panel (AID 1159580);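 note: tested at 20 µM; growth read once vehicle control cultures reached saturation at 30 °C; 1 = growth at the plate median or of vehicle wells; lower values mean less growth of the strain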
Settings: S. cerevisiae deletion strains, growth OD
[1] = locus YAL040C, strain CLN3, active compounds read low
[2] = locus YDR363W, strain ESC2, active compounds read low
[3] = locus YER002W, strain NOP16, active compounds read low
[4] = locus YNL128W, strain TEP1, active compounds read low
[5] = locus YNL153C, strain GIM3, active compounds read low
[6] = locus YNL175C, strain NOP13, active compounds read low
[7] = locus YNL197C, strain WHI3, active compounds read low
[8] = locus YNL224C, strain SQS1, active compounds read low
[9] = locus YNL322C, strain KRE1, active compounds read low
[10] = locus YOR083W, strain WHI5 (second series), active compounds read low

Measured: normalized growth

CC(=O)N[C@@H](Cc1c[nH]c2ccccc12)C(=O)OCc1cc(C(F)(F)F)cc(C(F)(F)F)c1
inactive: locus YAL013W, strain DEP1, active compounds read low 0.999 | [1] 1.02 | [2] 1.01 | [3] 1 | locus YMR263W, strain SAP30, active compounds read low 0.994 | [4] 1.03 | [5] 0.969 | [6] 0.985 | [7] 0.994 | [8] 0.994 | [9] 1.01 | [10] 1.03

C#CCN[C@H](C)Cc1ccccc1
inactive: [1] 1 | locus YCL061C, strain MRC1 (second series), active compounds read low 0.992 | locus YDR150W, strain NUM1, active compounds read low 0.997 | [2] 1.01 | [3] 0.996 | locus YGR078C, strain PAC10, active compounds read low 0.987 | locus YJR075W, strain HOC1, active compounds read low 0.994 | [4] 0.998 | [5] 1 | [6] 0.997 | [7] 0.982 | [8] 0.995 | [9] 0.998 | [10] 1.03 | locus YPL241C, strain CIN2, active compounds read low 0.999
